Entries with a potency or affinity are not part of this list. Active and inactive are the calls of the source. The limit is not given here; nearly all actives have IC50 up to about 0.91 µM.
The compounds below were run against Calcium-dependent protein kinase 4 (Plasmodium falciparum (isolate 3D7)) (UniProt Q8IBS5) (assay: PfCDPK4 kinase inhibitors, biochemical, TCAMS library (AID 1159588)). Conditions: recombinant PfCDPK4, Kinase-Glo ATP depletion luminescence.
Calcium-dependent protein kinase 4 (Plasmodium falciparum (isolate 3D7)), sequence (Q8IBS5 whole entry, looked up): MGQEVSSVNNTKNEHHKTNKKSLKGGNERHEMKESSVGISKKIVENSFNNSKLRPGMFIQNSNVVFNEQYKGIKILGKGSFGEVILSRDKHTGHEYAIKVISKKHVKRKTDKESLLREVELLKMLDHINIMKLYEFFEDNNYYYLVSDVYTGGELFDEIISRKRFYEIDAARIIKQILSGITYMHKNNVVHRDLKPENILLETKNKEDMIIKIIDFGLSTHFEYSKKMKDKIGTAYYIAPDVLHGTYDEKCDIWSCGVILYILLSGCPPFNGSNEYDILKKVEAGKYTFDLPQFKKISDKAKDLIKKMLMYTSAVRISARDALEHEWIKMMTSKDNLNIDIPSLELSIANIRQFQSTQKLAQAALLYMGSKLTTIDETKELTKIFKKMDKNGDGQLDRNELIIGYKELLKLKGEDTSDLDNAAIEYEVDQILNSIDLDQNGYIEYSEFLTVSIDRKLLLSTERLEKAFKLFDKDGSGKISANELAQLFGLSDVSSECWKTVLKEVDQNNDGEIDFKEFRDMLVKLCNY

outcome, inactive:
Cc1cccc2[nH]c(-c3cccc(-c4ccc(NC(=O)Cc5cnc[nH]5)cc4)c3)nc12
Fc1ccc(-c2nc(NCc3cccc(C(F)(F)F)c3)nn2-c2cccc(C(F)(F)F)c2)cc1C(F)(F)F
Cc1cnc(NC(=O)c2cn(-c3ccccc3)nc2-c2cccs2)s1
CCN(CC)CCNC(=O)c1ccc(NC(=O)c2oc3c(Cl)cccc3c2C)cc1
COc1ccc(C=C2SC(=O)NC2=Nc2ccccc2)c(OC)c1
Cc1cc(N[C@@H](Cc2ccccc2)C(=O)NCCc2ccccc2)nc(NCc2ccccc2C)n1
COc1cc(CNCCCCCCNCc2cc(OC)cc3ccccc23)c2ccccc2c1
COc1cc(NC(=O)c2c(-c3c(Cl)cccc3Cl)noc2C)c(OC)cc1Cl
CN1CCN(CC2(Nc3nccc(NCc4ccc(Cl)cc4Cl)n3)CCCCC2)CC1
CN(C)CCCNCCS(=O)(=O)c1cccc(Nc2ccc(-c3cccc(N(C)C)c3)cn2)c1
COc1cc(SC)c(Br)cc1-c1nc2ccncc2[nH]1
Cc1cc(N2CCN(C3CCCCC3)CC2)nc2cccc(O)c12
CCCCCCn1c(Sc2ccc(C#N)c([N+](=O)[O-])c2)nnc1-c1ccc(OC)cc1
Cc1cc(N[C@@H](Cc2ccccc2)C(=O)NCc2cccs2)nc(NCCOc2ccccc2)n1
C(=N\Nc1nccc2sc(-c3cccnc3)cc12)/c1ccncc1
CCOC(=O)C(CO)NC(=O)c1ccc([N+](=O)[O-])o1 (stereo not given)
COc1ccc2nccc([C@@H](O)CN3CCC(NC(=O)c4cc5ccccc5[nH]4)CC3)c2c1
COc1ccc(-c2cccc(NC(=O)c3ccc(C#N)cc3)c2)cc1CN1CCCN(C)CC1
Cc1nccc2c(NC(=O)N[C@@H]3CCN(c4ncc(C(F)(F)F)cc4Br)C3)cccc12
CN(C)CCOC(=O)C1(O)CCC2CC1C2(C)C (stereo not given)
c1cncc(CCNCc2ccc(-c3cccc(-c4nc5ccccc5[nH]4)c3)cc2)c1
O=C(Cn1c(=O)cnc2ccccc21)Nc1cccc(C(=O)Nc2cccc(C(F)(F)F)c2)c1
COc1cc(Nc2nccc(N3CCC(NC(=O)c4cc5ccccc5s4)C3)n2)cc(OC)c1OC (stereo not given)
COc1ccc2ncc(C#N)c(CCN3CCC(NCc4ccc5c(c4)OCCO5)CC3)c2c1
COc1ccc(-c2cncc3ccc(C(=O)NCc4ccncc4)nc23)cc1
CC(C)(C)c1ccc(-c2ccccc2CNC(=O)c2cccc(O)c2)cc1
COc1ccc2nccc([C@@H](O)CN3CCC(NCc4cc5cc([N+](=O)[O-])ccc5[nH]4)CC3)c2c1
COc1ccc(C=NNc2cc(C)nc3ccccc23)cc1OC
Cc1cc(C(=O)NCc2ccc(-c3c(C)noc3C)cc2)n(-c2ccc(Cl)cc2)n1
O=C(Nc1cccc(CN2CCCN(Cc3ccc(O)cc3)CC2)c1)c1ccc(-c2ccccc2)cc1
CC(Cc1ccc(OCCN2CCN(c3cccc(C(F)(F)F)c3)CC2)cc1)NCC(O)c1cccc(C(F)(F)F)c1 (stereo not given)
COC(=O)C(=C(C)C)N1C(=O)[C@@H](NC(=O)OCc2ccccc2)[C@H]1SS[C@@H]1[C@H](NC(=O)OCc2ccccc2)C(=O)N1C(C(=O)OC)=C(C)C
CNCCNCc1ccc(-c2ccc(-c3nc4ccc(F)cc4[nH]3)cc2)cc1
COCc1nc(N)nc(N)c1-c1ccc(Cl)c(Cl)c1
O=C(/C=C/c1ccc(Cl)c(Cl)c1)NC1CCC(CN2CCC(c3cc4ccccc4[nH]3)CC2)CC1 (stereo not given)
CC(C)C1=CC(=NOS(=O)(=O)c2ccccc2)C=C(C(C)C)C1=O
c1ccc(-c2ccc(-c3csc(Nc4ccncc4)n3)cc2)cc1
O=C(Cc1ccc([N+](=O)[O-])cc1)N1CCc2cc3nccc(N4CCN5CCC[C@H]5C4)c3cc21
CC[C@H]1CN(CCCC(=O)c2ccccc2)CC[C@H]1CCCc1ccnc2ccc(OC(=O)c3ccccc3)cc12
Cn1cncc1-c1ccc2ncnc(Nc3ccc(OCc4ccccc4)cc3)c2c1
